According to PubChem BioAssay (NCATS):
Results filed as inconclusive are left out. Active and inactive are the calls of the source. Unless noted, calls follow the shape of the dose curve; as a rule, active = well fitted curve in the direction sought with a large enough effect; inconclusive = small, poorly fitted or top-dose-only effect, or another doubt; inactive = no such curve, though single readings can be large; an effect the other way counts as inactive or inconclusive.

Legend:
[1] = qHTS profiling for inhibitors of Plasmodium falciparum (3D7) proliferation (AID 743322);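 also: infected erythrocytes exposed to compound for 72 h before lysis; 100% = DMSO vehicle wells and 0% = 0.29 µM artemisinin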; details: P. falciparum 3D7 proliferation; at 28.7 µM (top of the series)
In short: (§1)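 Parasite DNA was quantified by SYBR Green I fluorescence (ex 485, em 535 nm) after overnight lysis in saponin/Triton buffer at room temperature. Cultures at 0.3% parasitemia and 2.5% hematocrit were first exposed to compound for 72 h at 37 C; signals were normalised to artemisinin (0.29 uM) and vehicle wells.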

[2] = qHTS profiling for inhibitors of Plasmodium falciparum (DD2) proliferation (AID 743323; call rule not given here); details: lower = more inhibition; at 28.7 µM (top of the series)
In short: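 Parasite DNA quantified by SYBR Green fluorescence (ex 485, em 535 nm) after saponin/Triton lysis and overnight dark incubation. Cultures: 0.3% parasitemia, 2.5% hematocrit, 72 h, 37 C; data scaled between DMSO and 0.29 uM artemisinin.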

[3] = qHTS profiling for inhibitors of Plasmodium falciparum (HB3) proliferation (AID 743324); details: Plasmodium falciparum HB3 blood-stage proliferation; at 28.7 µM (top of the series);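 also: 100% = DMSO vehicle wells and 0% = artemisinin-treated control wells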
In short: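 SYBR Green fluorescence (485 ex/535 em) of lysed cultures, incubated overnight at room temperature in the dark, quantifies parasite DNA. Infected erythrocytes at 0.3% parasitemia and 2.5% hematocrit were exposed 72 h; values normalized to DMSO and 0.29 uM artemisinin controls.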

[4] = qHTS profiling of the MIPE4 collection as inhibitors of Plasmodium falciparum (3D7) proliferation (AID 743344; call rule not given here;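 also: scaled between DMSO vehicle wells and 0.29 µM artemisinin as full inhibition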); details: P. falciparum 3D7 in erythrocytes, SYBR Green DNA fluorescence, 72 h; at 28.5 µM (top of the series) unless noted
In short: as §1

[5] = qHTS profiling of the MIPE4 collection as inhibitors of Plasmodium falciparum (DD2) proliferation (AID 743345; call rule not given here); details: P. falciparum Dd2 in erythrocytes, SYBR Green DNA, 72 h; at 28.5 µM (top of the series) unless noted
In short: as §1

[6] = qHTS profiling of the MIPE4 collection as inhibitors of Plasmodium falciparum (DD2) proliferation (Rep 2) (AID 743346; call rule not given here); details: P. falciparum Dd2 in erythrocytes, SYBR Green DNA, 72 h; at 28.5 µM (top of the series) unless noted
In short: as §1

[7] = qHTS profiling of the MIPE4 collection as inhibitors of Plasmodium falciparum (HB3) proliferation (AID 743347; call rule not given here;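 also: plate controls were DMSO vehicle wells for no effect and artemisinin wells for full effect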); details: P. falciparum HB3 in erythrocytes, SYBR Green DNA, 72 h; at 28.5 µM (top of the series) unless noted
In short: as §1

[8] = qHTS assay for measurement of the activity of small molecule inhibitors on Zika virus induced Caspase-3 activity in human astrocytoma cells (AID 1224859);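 also: plate controls were ZIKV-infected untreated cells for no effect and uninfected cells for full effect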
In short: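 Inhibition of Zika-induced caspase-3/7 activity: SNB-19 cells, 1 h compound pretreatment, ZIKV 2 FFU/cell for 6 h at 37 C, Caspase-Glo luminescence read-out.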

[9] = qHTS Screen of the MIPE 4.0 Collection Against Ewings Sarcoma (RDES) (AID 1259252); also: nearly all actives have a fitted effect of over 35% in size; also: potency is read from the fitted curve at half-maximal effect
In short: (§2)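 Compound titrations go onto adherent log-phase cells 4 h after seeding, incubate 48 h at 37C, then CellTiter-Glo luminescence reports viability relative to DMSO and cell-free controls.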

[10] = qHTS Screen of the MIPE 4.0 Collection Against Ewings Sarcoma (TC71) (AID 1259253); also: nearly all actives have a fitted effect of over 40% in size; also: potency is read from the fitted curve at half-maximal effect
In short: as §2

[11] = qHTS Screen of the MIPE 4.0 Collection Against Ewings Sarcoma (EW8) (AID 1259255); also: nearly all actives have a fitted effect of over 35% in size; also: potency is read from the fitted curve at half-maximal effect;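 as to viability: 100% = DMSO-treated cells and 0% = medium-only wells without cells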
In short: as §2

[12] = qHTS Screen of the MIPE 4.0 Collection Against Ewings Sarcoma (TC32) (AID 1259256); also: nearly all actives have a fitted effect of over 45% in size; also: potency is read from the fitted curve at half-maximal effect
In short: as §2

[13] = Identifying Small Molecule Inhibitors of Pancreatic Cancer Stem Cells (SN12C, Adherent) (AID 1259358);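 also: cell survival measured after 48 h of compound exposure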; also: potency is read from the fitted curve at half-maximal effect
In short: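 Viability is scored by CellTiter-Glo luminescence 48 h after dosing, expressed as percent activity against vehicle and no-cell references. Spheroid formats rely on cells cultured 14 days in stem cell media beforehand.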

[14] = High-throughput drug toxicity screening in the BPDCN cell line Cal-1 (AID 1224825; call rule not given here); details: Cal-1 BPDCN cell viability, qHTS; at 45.8 µM (top of the series) unless noted
In short: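 Viability of the BPDCN line Cal-1 is measured as ATP-based luminescence (CellTiter-Glo) following 48 h incubation with compounds. Percent activity uses DMSO-treated wells as 100% and 9.2 uM bortezomib as 0%.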

[15] = qHTS assay for measurement of the activity of small molecule inhibitors on Zika virus induced Caspase-3 activity in human iPSC derived neural progenitor cells (hNPCs) (AID 1224857); also: % of control where 0% means no effect; nearly all actives have a fitted effect of over 65% in size
In short: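 After overnight (16–20 h) culture at 350 cells/well, hNPCs get compound, then ZIKV 2 FFU/cell one hour later. Six hours on, Caspase-Glo 3/7 is added and luminescence measured.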

Question: With `Cn1c(=O)n(-c2ccc(C(C)(C)C#N)cc2)c2c3cc(-c4cnc5ccccc5c4)ccc3ncc21` as the compound, how does the remaining parasite growth % (stronger effect = lower value) [1] read?
Answer: 1.17%

Question: And the activity, percent of control [2]?
Answer: 10.2%

Question: And the remaining proliferation (% of control), lower = more inhibition [3]?
Answer: 1.06%

Question: And the parasite growth, % of DMSO control [4]?
Answer: 5.06%

Question: What about the parasite growth remaining, % of DMSO control (lower = more inhibition) [5] of the same compound?
Answer: 7.73%

Question: And the parasite growth, % of control (lower = inhibition) [6]?
Answer: 6.52%

Question: And the growth, % of control [7]?
Answer: 2.31%

Question: And the Potency [8]?
Answer: inactive

Question: And the Potency [9]?
Answer: 0.0469 µM (active)

Question: And the Potency [10]?
Answer: 0.059 µM (active)

Question: And the Potency [11]?
Answer: 0.0296 µM (active)

Question: And the Potency [12]?
Answer: 0.0332 µM (active)

Question: What about the Potency [13] of the same compound?
Answer: 0.0743 µM (active)

Question: What does the source list for `O=C1CCC[C@@H]2[C@H]3CCC[N+]4([O-])CCC[C@@H](CN12)[C@@H]34` (some centres not stated)?
Answer: parasite growth, % of DMSO control [4]: 64.9%; growth, % of control [7]: 68.6%; viability (% of control) [14]: 100%; Potency [15]: inactive; Potency [8]: inactive; Potency [9]: inactive; Potency [10]: inactive; Potency [11]: inactive; Potency [12]: inactive

Question: For `O=C(O)Cn1nnc(-c2cc(N3CCC(Oc4cc(F)ccc4Br)CC3)no2)n1`, which parasite growth, % of DMSO control [4] is on record?
Answer: 86%

Question: What about the parasite growth remaining, % of DMSO control (lower = more inhibition) [5] of the same compound?
Answer: 127%

Question: And the parasite growth, % of control (lower = inhibition) [6]?
Answer: 83.7%

Question: And the growth, % of control [7]?
Answer: 95.6%

Question: And the Potency [15]?
Answer: inactive

Question: And the Potency [8]?
Answer: inactive

Question: And the Potency [9]?
Answer: inactive

Question: What about the Potency [10] of the same compound?
Answer: inactive

Question: And the Potency [11]?
Answer: inactive

Question: And the Potency [12]?
Answer: inactive

Question: Which results are given for `COc1cccc(Nc2c(C(N)=O)cnc3c(C)cc(S(=O)(=O)c4cccc(C(=O)N(C)C)c4)cc23)c1`?
Answer: parasite growth, % of DMSO control [4]: 37.9% [at 9.64 µM]; parasite growth remaining, % of DMSO control (lower = more inhibition) [5]: 90.5% [at 9.64 µM]; parasite growth, % of control (lower = inhibition) [6]: 40% [at 9.64 µM]; growth, % of control [7]: 90% [at 9.64 µM]; viability (% of control) [14]: 108% [at 23.2 µM]; Potency [15]: inactive; Potency [8]: inactive; Potency [9]: inactive; Potency [10]: inactive; Potency [11]: inactive; Potency [12]: inactive

Question: Which results are given for `Cc1ccc(CN2CCNCC2)cc1NC(=O)CNc1ccc(F)c(F)c1`?
Answer: parasite growth, % of DMSO control [4]: 55.3%; parasite growth, % of control (lower = inhibition) [6]: 63%; growth, % of control [7]: 60.8%; viability (% of control) [14]: 103%; Potency [15]: inactive; Potency [8]: inactive; Potency [9]: 6.62 µM (active); Potency [10]: 5.26 µM (active); Potency [11]: 26.4 µM (active); Potency [12]: 13.2 µM (active)

Question: What does the source list for `C=CC(=O)Nc1cccc(Oc2nc(Nc3ccc(N4CCN(C)CC4)cc3OC)ncc2Cl)c1`?
Answer: remaining parasite growth % (stronger effect = lower value) [1]: 5.98%; activity, percent of control [2]: 12.5%; remaining proliferation (% of control), lower = more inhibition [3]: 6.16%; parasite growth remaining, % of DMSO control (lower = more inhibition) [5]: 15.1%; parasite growth, % of control (lower = inhibition) [6]: 26.7%; growth, % of control [7]: 4.13%; Potency [15]: inactive; Potency [8]: inactive; Potency [9]: 0.0187 µM (active); Potency [10]: 0.0074 µM (active); Potency [11]: 0.0209 µM (active); Potency [12]: 0.0148 µM (active); Potency [13]: 23.5 µM (active)

Question: What does the source list for `O=C(CCCCCCNC(=O)c1cnc(N(c2ccccc2)c2ccccc2)nc1)NO`?
Answer: parasite growth, % of DMSO control [4]: 5.31%; growth, % of control [7]: 11%; viability (% of control) [14]: 3.58%; Potency [15]: inactive; Potency [8]: inactive; Potency [10]: 5.9 µM (active); Potency [11]: 4.18 µM (active); Potency [12]: 5.26 µM (active)

Question: For `Cc1ccc(C(N)=O)cc1Nc1nccc(-c2cn(C(C)C)c3cnccc23)n1`, which remaining parasite growth % (stronger effect = lower value) [1] is on record?
Answer: -1.17%

Question: And the activity, percent of control [2]?
Answer: 0.145%

Question: And the remaining proliferation (% of control), lower = more inhibition [3]?
Answer: -1.54%

Question: What about the parasite growth, % of DMSO control [4] of the same compound?
Answer: 5.53%

Question: And the parasite growth, % of control (lower = inhibition) [6]?
Answer: 7.77%

Question: What about the growth, % of control [7] of the same compound?
Answer: 3.05%

Question: What about the viability (% of control) [14] of the same compound?
Answer: 3.01%

Question: What about the Potency [15] of the same compound?
Answer: inactive

Question: What about the Potency [8] of the same compound?
Answer: inactive

Question: And the Potency [10]?
Answer: 8.33 µM (active)

Question: And the Potency [11]?
Answer: 18.7 µM (active)

Question: What about the Potency [12] of the same compound?
Answer: 16.6 µM (active)

Question: What about the Potency [13] of the same compound?
Answer: inactive
